The list is not random: actives were taken first. Their share in the collection is about 2.8%.
BRCA1 expr up – qHTS Assay to Identify Small Molecule Activators of BRCA1 Expression. MCF7-BRCA1-FFLuc reporter, luminescence, 48 h; response scale: scaled: vehicle 0%, 10 µM genistein 100%. Potency, µM (top dose mostly 46.1 µM), usual class: activators. actives 1.1% (n = 380,000). AID 624202, 2012; note: nearly all actives have a fitted effect of over 80% in size
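First, MCF7-BRCA1-FFLuc cells (2000/well) attach for 2 h; next, compounds are pin-added and incubated 48 h at 37 °C; finally, luciferase reagent is added and luminescence read after 15 min.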
GLP-1R inv ag – qHTS of GLP-1 Receptor Inverse Agonists (Inhibition Mode); HEK293 GLP-1R CRE-luciferase, luminescence, 24 h; GLP-1R form is constitutively active; Potency, µM (doses to about 38.3 µM), usual class: inhibitors; actives 1.6% (n = 410,000); AID 624417, 2012; note: nearly all actives have a fitted effect of over 55% in size
Target sequence (P43220 whole entry, looked up): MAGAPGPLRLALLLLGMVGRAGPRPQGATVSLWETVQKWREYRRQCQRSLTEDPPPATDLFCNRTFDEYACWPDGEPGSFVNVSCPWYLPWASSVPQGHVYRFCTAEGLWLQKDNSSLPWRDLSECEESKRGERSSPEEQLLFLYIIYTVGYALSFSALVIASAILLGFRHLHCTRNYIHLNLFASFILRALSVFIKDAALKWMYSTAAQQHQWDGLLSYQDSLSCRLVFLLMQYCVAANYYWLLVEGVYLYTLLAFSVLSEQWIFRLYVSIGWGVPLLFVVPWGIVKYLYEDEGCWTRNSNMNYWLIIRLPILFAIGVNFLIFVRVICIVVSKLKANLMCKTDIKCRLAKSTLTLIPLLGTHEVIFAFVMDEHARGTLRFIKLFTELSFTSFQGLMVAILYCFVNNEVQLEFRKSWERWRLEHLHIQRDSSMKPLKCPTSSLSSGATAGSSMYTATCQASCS
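Using stably transfected HEK293 (constitutively active GLP-1R, cAMP-luciferase reporter), compounds were incubated 24 hr and luciferase measured by luminescence.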
GLP1R cytotox – qHTS of GLP-1 Receptor Inverse Agonists: Cytotox Screen; Potency, µM (series often up to 38.3 µM), actives largely listed as inhibitors; HEK293 cAMP-luciferase reporter cells, luminescence, 24 h; actives 0.13% (n = 410,000); AID 624418, 2012;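 note: loss of luciferase light is scored as toxicity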
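Here, cytotoxicity is scored as loss of luminescence. The MLSMR collection was tested on cells seeded in medium containing 10% Nu serum, with a 24 hr compound exposure preceded by 12 hours of culture.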
GLP-1R agonist – qHTS of GLP-1 Receptor Agonists | Glucagon-like peptide 1 receptor (Homo sapiens), P43220 | HEK293 GLP-1R CRE-luciferase, luminescence, 4-6 h; cells express a hypersensitive GLP-1R form | Potency, µM (series often up to 45.6 µM), hits mostly activators | actives 0.007% (n = 380,000)
Mito fusion yeast – qHTS Assay for Small Molecule Inhibitors of Mitochondrial Division or Activators of Mitochondrial Fusion; Potency, µM (series often up to 46.1 µM), hits mostly activators; S. cerevisiae fusion-defective mutant growth rescue, CellTiterGlo 48 h; actives 0.23% (n = 320,000); AID 485298, 2010; note: nearly all actives have a fitted effect of over 45% in size
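S. cerevisiae fusion-defective temperature-sensitive mutants (e.g. fzo1-1, mgm1-5) grown 48 h at 37C in YPEG (ethanol/glycerol non-fermentable) medium with 23 nl compound per well; growth rescue read as CellTiterGlo luminescence.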
Hits are given with their value; 0 = inactive; ? = inconclusive; - = no result given; ! = not active in a repeat; [ ] = remark or other dose. Calls come from the whole dose curve; as a rule, active = well fitted curve in the direction sought with a large enough effect; inconclusive = small, poorly fitted or top-dose-only effect, or another doubt; inactive = no such curve, though single readings can be large; an effect the other way counts as inactive or inconclusive.

SMILES	BRCA1 expr up	GLP-1R inv ag	GLP1R cytotox	GLP-1R agonist	Mito fusion yeast
N#Cc1ccccc1S(=O)(=O)N1CCN(c2nc(-c3ccccc3)nc3ccccc23)CC1	0	0	0	0	-
O=C(NNc1ccc(F)cc1)c1c(F)cccc1Cl	0	1.1µM	0	0	0
CCN(CC)c1ccc(/C=N/NC(=O)c2ccoc2C)c(O)c1	0	3.55µM	0	0	0
CCOc1ccc(OCC(=O)Nc2ccccc2N2CCCC2)cc1	0	10µM	0	0	0
Cc1cc(C)nc(Nc2ncc(O)n2-c2ccc(Br)cc2)n1	0	0	0	0	0
O=C(Nc1ccc(-c2nc3cccnc3s2)cc1)c1ccc(Cl)nc1	1.78µM	0	0	0	0
Cc1ccc(OC(C)C(=O)N2CCc3ccccc32)c([N+](=O)[O-])n1 (configuration not stated)	0	0	0	0	-
CCN1CCN(c2ccc(NC(=O)c3ccc(OC)c(S(=O)(=O)N4CCCC4)c3)cc2)CC1	0	0	0	0	0
Fc1ccc(OCc2nc(-c3cccs3)no2)cc1	7.94µM	0	0	0	0
Cc1nc(SCc2nc3ccccc3[nH]2)c2oc3ccc(Br)cc3c2n1	0	-	-	0	-
CC(C)=C(NC(=O)c1ccccc1)C(=O)NCCc1nc2ccccc2[nH]1	0	0	0	0	0
CC(C)(C)n1nnnc1C(c1cccs1)N(Cc1ccc(Cl)cc1)CC1CCCO1 (configuration not stated)	0	5µM	0	0	0
CCOC(=O)c1cc2cc(OC)ccc2[nH]1	5.6µM	0	0	0	0
COc1ccc(C2CN=NC23CCCc2ccccc2C3=O)cc1 (configuration not stated)	0	0	0	0	0
c1ccc(OCc2nc(-c3cccs3)no2)cc1	11.2µM	0	0	0	0
CCOC(=O)c1cccc2c1N[C@@H](c1ccc(F)cc1)[C@H]1CC=C[C@@H]21	-	0	0	-	-
COc1ccc(-c2csc(N(CCCN(C)C)C(=O)c3ccc(Br)cc3)n2)cc1	0	?	?	0	0
CC1(C)CC[C@]2(C(=O)n3ccnc3)CC[C@]3(C)[C@H](C(=O)C=C4[C@@]5(C)C=C(C#N)C(=O)C(C)(C)[C@@H]5CC[C@]43C)[C@@H]2C1	0	2.5µM	0	0	-
COC(=O)[C@@]12CCCN1[C@H](c1ccc(-c3ccc(OC)cc3)c(OC)c1)[C@@H]1C(=O)N(C)C(=O)[C@@H]12	0	0	0	0	0
c1ccc(CN2CCC3(CC2)Nc2ccccc2CO3)cc1	0	0	0	0	0
COc1cc(CNC(=O)C2CC2)ccc1OCc1ccccc1	13µM	0	0	0	0
CC(C)CCNC(=O)C1CCN(S(=O)(=O)c2ccc3c(c2)CCC(=O)N3)CC1	0	0	0	0	0
O=C(c1ccc([N+](=O)[O-])o1)N1CCN(c2nc3c(F)cc(F)cc3s2)CC1	0	0	0	0	?
CCCCOc1ccc(Br)cc1/C(C)=N/NC1=NCCN1	0	2.82µM	4.47µM	0	0
CCc1ccc(N=c2c([N+](=O)[O-])nn(-c3ccccc3)n2O)cc1	0	0	0	0	17.8µM
SMILES	BRCA1 expr up	GLP-1R inv ag	GLP1R cytotox	GLP-1R agonist	Mito fusion yeast
O=C(CCCc1ccccc1)Nc1cccc(C(=O)O)c1	0	2µM	0	0	0
CC(=O)N1N=C(c2ccc(Cl)cc2)CC1c1ccco1 (configuration not stated)	0	0	0	0	0
CCCn1nnc(NC(=O)c2ccc(-c3cc(Cl)ccc3Cl)o2)n1	0	0	0	0	0
Cc1ccc(-c2cccc(C3CC=CC4C3C(=O)N(Cc3ccccc3)C4c3cc(C)ccc3F)c2)cc1 (configuration not stated)	0	4.5µM	0	0	0
CCC(=O)Nc1cccc(NC(C)=O)c1	-	-	-	-	0
Cc1cc(C(=O)Nc2ccc3[nH]ccc3c2)no1	6.3µM	0	0	0	0
Cc1ccc(OCC(=O)Nc2ccc3c(c2)nc(CCN2CCCC2)n3C)cc1	0	0	0	0	-
O=C(NCc1ccc(-n2cccc2)cc1)c1cccc(F)c1	0	0	0	0	0
COc1cc(NC(=O)CSCc2cnn(-c3ccccc3)c2-n2cccc2)cc(OC)c1	0	3.2µM	0	0	?
CCC(C(=O)NCCc1ccc(Cl)cc1)n1nc(C)c2c(C)n(-c3ccccc3)nc2c1=O (configuration not stated)	-	0	0	-	-
CCc1ccc(NC(=O)COc2ccc(F)cc2C(=O)c2cnn(-c3ccccc3)c2)cc1	0	0	0	0	0
O=C(O)c1ccc(N/N=C/c2c(F)cccc2Cl)cc1	?	5.01µM	0	0	0
CCOC(=O)c1c(C)n(-c2ccccc2)c2ccc(O)c(CN(C)C)c12	0	8.9µM	0	0	0
COc1ccc(OC)c(CN2CCCCCC2)c1	0	0	0	0	0
COc1ccc2cc(CNCCOCCOCCNCc3ccc4cc(OC)ccc4c3)ccc2c1	0	?	3.98µM	0	-
O=C(CC(SCCO)c1ccc2c(c1)OCO2)c1cccs1 (configuration not stated)	10µM	0	0	0	0
CCCOC(=O)c1cccc(NC(=O)c2c(-c3ccccc3Cl)noc2C)c1	-	8.91µM	0	-	0
CCOc1ccccc1NC(=O)Cn1c(=O)n(Cc2ccc(C(=O)NCCCOC)cc2)c(=O)c2ccccc21	0	0	0	0	-
CCOC(=O)CCN1C(=O)c2ccccc2Sc2ncccc21	0	0	0	0	0
COc1cccc(N2CCN(C(=O)C3CCCN(c4ncnc5c4nc4n5CCCCC4)C3)CC2)c1 (configuration not stated)	0	4.5µM	?	0	?
CC1CCC/C(=C(\C#N)c2nc(-c3cc4ccccc4oc3=O)cs2)C1 (configuration not stated)	3.16µM	0	0	0	0
CCOC(=O)c1c(Nc2cccc(C(=O)OC)c2)nnc(-c2ccccc2)c1-c1ccccc1	0	0	0	0	-
Cc1cc(N2CCN(C)CC2)nc2ccc(NC(=O)c3ccccc3F)cc12	11µM	?	0	0	0
Cc1cc(=O)oc2cc(OCC(O)Cn3ccnc3)ccc12 (configuration not stated)	0	0	0	0	0
